Screening results from PubChem BioAssay.
AMA1 RON2 block – inhibitors of Plasmodium falciparum AMA1-RON2 interaction | AlphaScreen AMA1-biotinylated RON2 peptide binding | Potency, µM (doses to about 58.2 µM), without a hit: at the highest dose activity change, negative = inhibition, most hits filed as inhibitors | 360,000 compounds, 0.2% hits | AID 720542;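 also: 0% = vehicle wells and -100% = peptide control; nearly all actives have a fitted effect of over 45% in size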
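AMA1 (3D7) with his tag at 25 nM final met compounds first, then biotinylated RON2 peptide at 25 nM; detection used donor plus acceptor beads, 10 µg/mL apiece, read by AlphaScreen after 30 min at room temperature.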
NS1 function inh – blocks influenza NS1 protein function | 270,000 compounds, 0.4% hits | AID 2326 | Potency, µM (top dose mostly 46.1 µM), without a hit: at the highest dose activity, positive = more growth; calls by dose curve; also: actives are rising curves; nearly all actives have a fitted effect of over 50% in size
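Growth recovery, yeast-based: influenza A NS1 expressed in S. cerevisiae causes slow growth, and suppressors are detected by OD600. The parent strain without NS1 is used as positive control.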
HCV inh – inhibitors of hepatitis C virus infection | Huh7.5.1 HCVcc-Cre infection, luciferase reporter, 44 h | Potency, µM (series often up to 41.8 µM), for inactives: top-dose activity change, negative = inhibition, usual class: inhibitors | 340,000 compounds, 3.4% hits | AID 651820; also: % is scaled to controls: 0 for no effect and ±100 for the full control effect
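Cells (1,000/well) were plated 4 h before compound, then infected with HCVcc-Cre virus (~0.5 moi). After 44 h further culture, infection was read as luciferase luminescence following a 15 min substrate incubation at room temperature.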
Pf growth 96h – P. falciparum growth inhibition at 96 hour, primary screen for plastid delayed-death inhibitors; P. falciparum luciferase reporter growth, 96 h; Potency, µM (doses to about 28.7 µM), without a hit: top-dose activity change, negative = inhibition, actives largely listed as inhibitors; 320,000 compounds, 6.9% hits; also: % is scaled to controls: 0 for no effect and ±100 for the full control effect
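96 h incubation, 37 C, 5% CO2, of luciferase-reporter P. falciparum-infected RBCs (2% hematocrit, 0.05% parasitemia final) with test compounds; endpoint luminescence.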
Pf growth 48h – inhibits P. falciparum growth in the first generation, 48 h | P. falciparum luciferase growth in erythrocytes, 48 h | Potency, µM (top dose mostly 28.7 µM), for inactives: top-dose activity change, negative = inhibition, hits mostly inhibitors | 310,000 compounds, 5.9% hits; also: % is scaled to controls: 0 for no effect and ±100 for the full control effect
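In quantitative HTS format, infected erythrocytes bearing luciferase-reporter parasites were treated for a single generation at 37 C. Luminescence after adding detection reagent served as the growth measure.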
SARS PLpro yeast – inhibitors of SARS-CoV papain-like protease in yeast; AID 485353; Potency, µM (highest dose often 32.9 µM), inactives show at the top dose activity, positive = growth rescue, usual class: activators; 330,000 compounds, 0.19% hits; S. cerevisiae expressing SARS-CoV PLpro, growth rescue; calls by dose curve; also: 0% is about no effect; nearly all actives have a fitted effect of over 55% in size
The depositor's hits bear a star; ? = inconclusive; . = not tested or not shown; ! = a repeat was not active; [ ] = dose if it differs, or a comment. Compounds with a hit are over-represented: about 12% of the library has one in this group of screens. Unless noted, calls follow the shape of the dose curve; as a rule, active = well fitted curve in the direction sought with a large enough effect; inconclusive = small, poorly fitted or top-dose-only effect, or another doubt; inactive = no such curve, though single readings can be large; an effect the other way counts as inactive or inconclusive. Potency is read from the fitted curve at half-maximal effect.

SMILES | AMA1 RON2 block | NS1 function inh | HCV inh | Pf growth 96h | Pf growth 48h | SARS PLpro yeast
COc1cc(CNc2cc(C)ccc2C)cc(OC)c1OC | -8.1% | -4.1% | -16.2% | ? | 5.22µM* | -5.9%
CCOc1ccc(-n2c(C)c3c(C)nnc(C)c3c2C)cc1 | -7.3% | . | . | . | . | .
Cc1cccc(C(=O)O/N=C/c2c(N3CCOCC3)n(C)c3ccccc23)c1 | . | -213.3% | . | 1.85µM* | 6.57µM* | -26.8%
c1cncc(CNc2nc(N3CCOCC3)nc(N3CCOCC3)n2)c1 | 9.2% | 2.2% | 28.6% | ? | . | 2.3%
Cc1cc(O)ccc1NS(=O)(=O)c1ccc2c3c(cccc13)C(=O)N2 | 0.4% | 19.7% | -6.1% | -19.6% | ? | -0.4%
CCc1nc(N)nc(N)c1-c1ccc(Cl)cc1 | 0.0% | -6.8% | ? | 4.26µM* | 0.0828µM* | 1.3%
O=C(NN1CCCCCC1)c1ccccc1F | 2.3% | . | 1.0% | . | . | .
O=C(CSc1nc2ccccc2n1CC(=O)N1CCCC1)Nc1nccs1 | -4.0% | -5.8% | -8.5% | 2.62µM* | -2.2% | 1.3%
CN1CCN(S(=O)(=O)c2ccc(NC(=S)NC(=O)c3ccc(Cl)cc3)cc2)CC1 | 41.3% | 10.6% | ? | 2.33µM* | 4.65µM* | -19.8%
CCOC(=O)Cc1cc(-c2ccc(O)cc2)nc2ccc3ccccc3c12 | 0.2% | -9.0% | ? | 11.7µM* | ? | -3.3%
CCN1CCn2c3c(c4cc(C)ccc42)CCCC31 (centres undefined) | -4.7% | -1.6% | ? | 55.2% | 8.28µM* | -2.3%
O=C(c1cc2c(=O)n3ccccc3nc2s1)N1CCN(Cc2ccc3c(c2)OCO3)CC1 | 11.9% | 0.2% | -7.6% | 6.57µM* | -12.0% | 0.5%
O=C(NC1CC1)c1cc2cc3ccccc3nc2s1 | -2.9% | 4.6% | -9.4% | 13.1µM* | -21.4% | 15.0%
COc1ccc(OC)c(NC(=O)COc2coc(CN3CCc4ccccc43)cc2=O)c1 | -28.5% | . | ? | ? | 10.4µM* | -2.5%
O=C(CC1S/C(=N/N=C2CCCCCC2)NC1=O)Nc1ccc(Br)cc1F (centres undefined) | 82.4% | -73.2% | 15.4% | -4.3% | 5.2% | -14.8%
Cc1ccc(N(Cc2ccccc2)C(=O)c2cccc(S(=O)(=O)N3CCN(C)CC3)c2)cc1 | 2.1% | . | 6.5% | ? | ? | -1.6%
C=CCOc1ccc(C2/C(=C(\O)c3ccc4c(c3)OCCO4)C(=O)C(=O)N2CCCN2CCOCC2)cc1 (centres undefined) | 6.3% | -8.0% | 18.6% | -0.4% | -1.5% | -3.9%
COc1ccc(OCC(O)CN2CCN(Cc3ccc4c(c3)OCO4)CC2)cc1 (centres undefined) | 11.0% | -3.6% | 26.8% | -13.2% | 1.2% | -4.4%
CCN1CCN(c2nc3c(c(=O)[nH]c(=O)n3C)n2Cc2ccccc2F)CC1 | 22.1% | 9.3% | 7.3% | 31.5% | 3.0% | -1.1%
CCCCc1ccc(N/C(N)=N/c2nc(C)cc(C)n2)cc1 | 6.1% | -8.2% | -83.6% | 4.15µM* | ? | -0.8%
CC1(CC(=O)O)O[C@H]2CCCCC[C@H]2O1 (some centres undefined) (tested in a mixture with another compound) | . | 0.3% | . | . | . | .
Cc1ccc(F)c(S(=O)(=O)NC(=O)C2(C)CCN2C(=O)c2ccc(C3CCCCC3)cc2)c1 (centres undefined) | 0.0% | . | . | . | . | .
O=C1/C(=C\c2ccc(O)c(O)c2)SC(=S)N1Cc1ccccc1 | ? | -61.4% | ? | 32.5% | 13.1µM* | -10.9%
O=C(Cc1ccc(Cl)cc1)Nc1ccncc1 | 1.5% | 4.7% | 10µM* | -6.4% | 3.9% | -0.5%
CC(=O)c1c(C)[nH]c(C(=O)Nc2ccc(S(=O)(=O)N(C)C)cc2)c1C | -0.1% | -1.5% | -18.6% | 13.1µM* | ? | 0.3%
SMILES | AMA1 RON2 block | NS1 function inh | HCV inh | Pf growth 96h | Pf growth 48h | SARS PLpro yeast
Cc1cc(C)c(C)c(S(=O)(=O)N2CCC(C(=O)Nc3ccc(S(=O)(=O)N4CCOCC4)cc3)CC2)c1C | 14.4% | ? | ? | ? | ? | -2.2%
CC(=O)C1=CN(Cc2ccccc2)CCC1=O | -2.5% | . | -17.9% | . | . | .
CCS(=O)(=O)NCCc1cc2c(OC)ccc(OC)c2[nH]c1=O | -3.3% | -0.7% | -5.1% | 2.08µM* | -24.4% | 3.3%
Cc1nn(C)c(C(=O)NNC(=O)NC2CCCCC2)c1Cl | 86.9% | 13.1% | 6.6% | 20.3% | -1.0% | -1.2%
CC1CCN(S(=O)(=O)c2ccc3c(c2)c(=O)c(C(=O)NCc2cccs2)cn3C)CC1 | 16.8% | 2.7% | -16.7% | -14.6% | 10.7% | 11.6%
COc1ccc(N(CC(=O)NCc2ccccc2OC)S(=O)(=O)c2ccc(C)cc2)cc1Cl | 4.8% | 13.6% | -24.5% | 28.9% | ? | -6.2%
Cc1sc2nc(SCC(=O)NCc3ccco3)n(CCc3ccccc3)c(=O)c2c1C | 9.0% | 8.4% | 12.3% | -0.9% | 11.7µM* | ?
CCN(CC)c1ccc(NC(=S)NC(=O)C2CCC2)cc1 | -12.2% | -4.0% | ? | 11.7µM* | -28.7% | 12.7%
C/C(=N\NC(=O)C1CC1)c1ccc(Cl)cc1 | -6.6% | 2.5% | 8.4% | 5.22µM* | ? | 21.1%
COc1ccc(C2CC(c3ccccc3)=NN2C(=O)c2cccs2)cc1 (centres undefined) | 20.0% | 21.3% | ? | ? | ? | -6.8%
CC(=O)c1cccc(NC(=O)CNC(=O)Cc2ccccc2)c1 | 11.8% | 5.1% | -5.1% | 2.1% | -7.0% | 13.8%
CC(C(=O)N1CCN(c2ccccc2)CC1)c1ccc([N+](=O)[O-])cc1 (centres undefined) | 0.0% | 1.7% | 4.0% | 13.1µM* | -6.0% | 2.3%
CCCCC(=O)Nc1nn(CC(C)C)c2nc3ccccc3cc12 | 28.3% | 7.6% | -12.1% | -3.0% | ? | 1.3%
CC(=O)c1ccc(NC(=S)NC(C)CCc2ccccc2)cc1 (centres undefined) | 6.1% | -9.9% | 7.8% | 9.28µM* | ? | -2.9%
O=C(CSc1nnc(-c2cccs2)n1CC1CCCO1)c1cc2ccccc2o1 (centres undefined) | -2.4% | 0.4% | -13.1% | 11.7µM* | 29.9% | -7.6%
